# Measured values as given in PubChem BioAssay AID1159580 (chemical genetic matrix, 2015).
# The campaign covered roughly 5,500 compounds. About 2,000 (36%) were called active. Inconclusive results (about 18%) are left out. Some of the results follow. Unmarked numbers belong to inactive results. No stated cut-off is given here; in the data, active means normalized growth mostly below about 0.91 (no sharp cut-off); inconclusive means no clear call, values can overlap the other calls; inactive means mostly above about 0.92.
# Assay: chemical genetic growth profiling, strain panel (AID 1159580);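 further: tested at 20 µM; growth read once vehicle control cultures reached saturation at 30 °C; 1 = growth at the plate median or of vehicle wells; lower values mean less growth of the strain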
# Conditions: S. cerevisiae deletion strains, growth OD
compound,measurement,setting,value
CC1=C(OS(=O)(=O)c2cc(C)c(Cl)cc2Cl)C(=O)CC1,normalized growth,"locus YAL013W, strain DEP1, hits give low values",0.993
same,normalized growth,"locus YBR229C, strain ROT2, hits give low values",0.956
same,normalized growth,"locus YDL101C, strain DUN1, hits give low values",0.968
same,normalized growth,"locus YDR150W, strain NUM1, hits give low values",0.986
same,normalized growth,"locus YEL061C, strain CIN8, hits give low values",1
same,normalized growth,"locus YGR078C, strain PAC10, hits give low values",0.98
same,normalized growth,"locus YGR229C, strain SMI1, hits give low values",0.968
same,normalized growth,"locus YHR030C, strain SLT2, hits give low values",0.85
same,normalized growth,"locus YHR087W, strain rtc3, hits give low values",0.974
same,normalized growth,"locus YJL187C, strain SWE1, hits give low values",0.986
same,normalized growth,"locus YJR043C, strain POL32, hits give low values",0.991
same,normalized growth,"locus YJR075W, strain HOC1, hits give low values",0.984
same,normalized growth,"locus YKL190W, strain CNB1, hits give low values",0.976
same,normalized growth,"locus YLR039C, strain RIC1, hits give low values",0.849
same,normalized growth,"locus YLR058C, strain SHM2 (second series), hits give low values",0.968
same,normalized growth,"locus YLR085C, strain ARP6, hits give low values",0.955
same,normalized growth,"locus YLR262C, strain YPT6, hits give low values",0.866
same,normalized growth,"locus YML094W, strain GIM5, hits give low values",1
same,normalized growth,"locus YMR219W, strain ESC1, hits give low values",0.985
same,normalized growth,"locus YMR263W, strain SAP30, hits give low values",0.977
same,normalized growth,"locus YNL153C, strain GIM3, hits give low values",0.971
same,normalized growth,"locus YNL298W, strain CLA4 (second series), hits give low values",0.914
same,normalized growth,"locus YNL322C, strain KRE1, hits give low values",0.97
same,normalized growth,"locus YNR030W, strain Alg12, hits give low values",0.968
same,normalized growth,"locus YOL006C, strain TOP1, hits give low values",0.897
same,normalized growth,"locus YPL055C, strain LGE1, hits give low values",1.24 [resistant] (active)
same,normalized growth,"locus YPL241C, strain CIN2, hits give low values",0.98
same,normalized growth,"locus YPR135W, strain CTF4, hits give low values",0.87
